B2AR arrestin – beta2AR (human) beta-arrestin recruitment activity; P07550; AID 492947; Potency, µM (series often up to 46.1 µM), for inactives: at the highest dose activation, hits mostly activators; actives 0.02% (n = 330,000); beta-arrestin recruitment to beta2AR, cell-based reporter;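 further: 0% = DMSO controls and full agonism = EC100 isoproterenol or metaproterenol; nearly all actives have a fitted effect of over 65% in size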
Tb PFK inh – inhibitors of T. brucei phosphofructokinase; actives 0.17% (n = 330,000); Potency, µM (doses to about 57.5 µM), for the others: at the top dose activity, negative = inhibition, usual class: inhibitors; O15648; T. brucei PFK, ADP-Glo luminescence;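 further: 0% = uninhibited 1x PFK enzyme wells and -100% = no-enzyme wells; nearly all actives have a fitted effect of over 60% in size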
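In TEA buffer at pH 8.0 with 5 mM MgCl2, enzyme (1.25 nM) converted F6P (0.5 mM) and ATP (0.1 mM) for 45 min at room temperature. ADP product was read by luciferase luminescence.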
Pin1 inhibitor – blocks the human prolyl isomerase Pin1. Q13526. Pin1 FP peptide displacement, HiFluor488, 10 min. Potency, µM (titrated, usually from 115 µM), inactives show top-dose activity, negative = inhibition, hits mostly inhibitors. actives 0.009% (n = 390,000); active means well fitted inhibition curve with a large enough effect in the polarisation, with a control signal flat, not every such curve was filed as active; inconclusive means small, poorly fitted or top-dose-only effect, or effect the other way, or a change in a side signal; inactive means no such curve, though single readings can be large or run the other way; the % refers to the polarisation
GLS inh – glutaminase GLS (human) inhibition; GLS enzymatic activity, qHTS titration; actives 0.21% (n = 410,000); AID 624170; Potency, µM (highest dose often 45.5 µM), without a hit: at the top dose activity change, negative = inhibition, usual class: inhibitors; O94925
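hKGA in 45 mM KH2PO4 (pH 8.2), 0.02% Tween-20 with compound, then 1mM L-Glutamine (stock as added) plus glutamate oxidase/HRP/Amplex red coupling mix. Fluorescence read initially and after 30 min at RT; signal change reflects glutamate formation.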
BCR signal inh – blocks chronic active B-cell receptor signaling; ABC-DLBCL IkBa-CBG/CBR reporter, luminescence ratio, 4 h; Potency, µM (series often up to 46.1 µM), for the others: top-dose activity change, negative = inhibition, hits mostly inhibitors; actives 0.05% (n = 340,000); AID 493014; active means well fitted inhibition curve with a large enough effect in the signal ratio, with a control signal flat, not every such curve was filed as active; inconclusive means small, poorly fitted or top-dose-only effect, or effect the other way, or a change in a side signal; the % refers to the signal ratio;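 further: plate controls were basal doxycycline-induced cells for no effect and cells given 10 µM MG132 for full effect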
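Concentration-response series (up to 46 uM) were applied to TMD8 dual-reporter cells for 4 h at 37C with doxycycline. Green/red ratio, after filter-overlap correction, defined %Activity; red signal alone was normalised to basal cells and zero luminescence.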
PGK inhibitor – blocks T. brucei phosphoglycerate kinase; P07378; AID 602233; PGK/GAPDH coupled, Kinase-Glo luminescence, 60 min; actives 0.043% (n = 380,000); Potency, µM (top dose mostly 57.5 µM), without a hit: at the top dose activity change, negative = inhibition, hits mostly inhibitors; further: nearly all actives have a fitted effect of over 60% in size
Target sequence (P07378 whole entry, looked up): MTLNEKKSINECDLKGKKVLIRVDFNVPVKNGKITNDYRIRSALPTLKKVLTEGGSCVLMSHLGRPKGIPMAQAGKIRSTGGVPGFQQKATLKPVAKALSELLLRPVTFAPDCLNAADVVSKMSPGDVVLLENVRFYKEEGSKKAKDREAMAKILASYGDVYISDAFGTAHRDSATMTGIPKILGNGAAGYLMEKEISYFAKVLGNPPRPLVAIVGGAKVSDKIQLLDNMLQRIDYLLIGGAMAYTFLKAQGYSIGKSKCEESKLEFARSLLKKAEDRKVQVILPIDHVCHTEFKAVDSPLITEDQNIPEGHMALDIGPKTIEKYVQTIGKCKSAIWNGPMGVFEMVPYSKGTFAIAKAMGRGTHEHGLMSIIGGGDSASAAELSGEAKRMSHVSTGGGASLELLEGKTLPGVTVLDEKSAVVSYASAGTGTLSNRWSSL
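Recombinant glycosomal PGK reaction used 1,3-bisphosphoglycerate generated in-well by GAPDH (100nM final) in 100mM TEA pH 7.6, 5mM MgCl2, 0.01% Tween-20. After 60 minutes at room temperature, ATP was read by Kinase-Glo Plus luminescence end-point.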
* = called active by the depositor; i = inactive; ? = inconclusive; / = no result given; ! = not active in a repeat; [ ] = remark or other dose. Rows were chosen to be rich in hits. Some 0.42% of all compounds tested hit in one or more screens of this group. Unless noted, the call rests on the fitted dose curve; in most records, active means well fitted curve in the direction sought with a large enough effect; inconclusive means small, poorly fitted or top-dose-only effect, or another doubt; inactive means no such curve, though single readings can be large; an effect the other way counts as inactive or inconclusive. Unless noted, on the % scale 0 is the no-effect control and ±100 the full control effect; potency means the concentration at half of the fitted maximal effect.

SMILES	B2AR arrestin	Tb PFK inh	Pin1 inhibitor	GLS inh	BCR signal inh	PGK inhibitor
CC(=O)O[C@@H]1C(=O)O[C@H]2[C@@H]1OC(=O)[C@@H]2OC(C)=O	/	/	/	0.2%	/	/
COc1cc(OC)cc(C(=O)N/N=C/c2ccc(OC)c(COc3ccc(F)cc3)c2)c1	-0.1%	0.0%[0.46 µM]	3.6%	-12.2%	10µM*	-7.6%
Cc1cccc(-n2c(=S)[nH]c3sc4c(c3c2=O)CCc2ccccc2-4)c1	0.2%	-6.8%	0.5%	10µM*	8.5%	3.6%
O=C(CN1CCN(c2ccccc2O)CC1)NC(c1ccccc1)c1ccccc1	0.0%	7.9%	-4.3%	13.6%	?	-4.8%
N[C@@H](C(=O)N[C@@H]1C(=O)N2C(C(=O)O)=C(CSc3cn[nH]n3)CS[C@H]12)c1ccc(O)cc1	/	/	/	6.31µM*	/	/
COc1ccc(C(=O)O/N=C(\C)c2ccccc2)cc1	-0.2%	-12.8%	2.7%	1.4%	5.1%	22.4µM*
C[C@H]1O[C@H](O[C@H]2[C@H](O[C@@H]3CC[C@@]4(C)C(CC[C@]5(C)C4CC=C4[C@@H]6CC(C)(C)CC[C@]6(C(=O)O[C@@H]6O[C@H](CO)[C@@H](O)[C@H](O)[C@H]6O)CC[C@]45C)C3(C)C)O[C@H](C(=O)O)[C@@H](O)[C@@H]2O)[C@@H](O)[C@@H](O)[C@@H]1O (stereo not given in full)	-0.2%	-8.5%	5.5%	?	9.6%	-10.2%
O=C(NCCCc1cnc[nH]1)NCCCN(Cc1ccc(Cl)c(Cl)c1)c1ccc(Br)cn1	/	/	10.0%	/	/	/
O=C(O)c1ccc(/C=N/Nc2cccc(C(F)(F)F)c2)cc1	0.1%	-1.5%	-3.9%	14.1µM*	?	6.3%
C/C(CC(=O)Nc1ccc(Cl)cc1C(F)(F)F)=N\NC(N)=S	12.4%	0.0%	-0.3%	2.4%	11.2µM*	-1.0%
CCc1c(C)c(C#N)c2nc3ccccc3n2c1Cl	0.3%	3.4%	/	/	8.2µM*	/
Cc1nn(-c2ccccc2)c2nc(-c3ccco3)cc(C(=O)O)c12	-0.6%	-10.4%	?	7.08µM*	0.0%	-23.5%
Nc1cccc(S(=O)(=O)N2CCN(S(=O)(=O)c3c(F)cccc3F)CC2)c1	/	/	-2.8%	/	/	/
c1ccc(P(c2ccccc2)c2cnc3ccccn23)cc1	/	/	-1.2%	/	/	/
COc1cc(/C=C/C(=O)O[C@H]2CC[C@]34C[C@]35CC[C@]3(C)[C@@H]([C@H](C)CCC=C(C)C)CC[C@@]3(C)C5CCC4C2(C)C)ccc1O (stereo not given in full)	/	/	/	-3.3%	/	/
CCCC[n+]1c2ccccc2cc2ccccc21	-0.1%	-28.6%	-6.5%	5.62µM*	?	1.7%
CONC(=O)C[C@@H](C#N)NC(=O)[C@@H]1CCCN1C(=O)[C@@H](NC(=O)c1ccc(N)c(Cl)c1)C(C)(C)C	/	/	-6.4%	/	/	/
NC(=O)c1cc[n+](CC2=C(C(=O)O)N3C(=O)[C@@H](NC(=O)C(c4ccccc4)S(=O)(=O)[O-])[C@H]3SC2)cc1 (stereo not given in full)	-0.5%	2.0%	?	0.794µM*	5.0%	1.12µM*
Cc1ccsc1CNc1ncnc2ccc(-c3ccc4c(c3)OCO4)cc12	/	/	24.9%	/	/	/
NCCC(=O)Nc1cccc(-c2nn3c(=O)cc(N4CCNCC4)nc3s2)c1	/	/	0.6%	/	/	/
CCOC(=O)c1cnc2ccc(OC)cc2c1Nc1ccc(N2CCN(C)CC2)cc1	0.0%	-3.3%	?	12.6µM*	-12.2%	2.2%
